Among the data in the supplement of paper PMC10600219 are cell viability values, retold here.

Structures can show the parent of a compound that is named as a salt. Whole data set: some 2,800 compounds, median “cell viability relative to vehicle” near 0.98, cut for the lowest 2% near 0.45. The sample holds the lowest values, similar compounds and a random draw of the others, so the mix is not that of the screen.

This assay has as its system NCI-H2228 alectinib-DTP. Description: cell viability relative to vehicle (fraction of vehicle); NCI-H2228 is an ALK-positive lung cancer line and DTP means drug-tolerant persister; higher = less growth inhibition. To be noted: 100 nM; treatment time 6 days. In a few lines: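 NCI-H2228 parental cells and drug-tolerant persister cells were plated in 384-well plates; the persisters had been generated with 1000 nM of a targeted drug over 13 days. One day later, the 3114-agent TargetMol anti-cancer compound library was added at 100 nM, with DMSO serving as vehicle. ATP was measured 6 days after that using the CellTiter-Glo 3D Cell Viability Assay. Values are cell viability expressed relative to vehicle-treated cells.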
`O=C(NCc1ccc(S(=O)(=O)c2cc(F)cc(F)c2)cc1)c1ccc2nccn2c1` returned a cell viability of 0.34.
The figure for `Cc1ccc(S(=O)(=O)Cc2nc(-c3ccc(C(=O)NCc4cccnc4)cc3)oc2C)cc1` is 0.955.
The result for `CC1(C)CC[C@]2(C(=O)O)CCC3=C([C@@H](CCl)C[C@@H]4[C@@]5(C)C[C@H](O)[C@H](O)[C@@](C)(C(=O)O)[C@@H]5CC[C@@]34C)[C@@H]2C1` [Senegenin] reads 0.889; that for `COCc1c(-c2ccc(NC(=O)Nc3cc(C(F)(F)F)ccc3F)c(F)c2)c2c(N)ncnn2c1CN1CCOCC1`, 0.632; that for `C[C@@H]1CC[C@@]2(NC1)O[C@H]1C[C@H]3[C@@H]4CC=C5C[C@@H](O[C@@H]6O[C@H](CO)[C@@H](O[C@@H]7O[C@@H](C)[C@H](O)[C@@H](O)[C@H]7O)[C@H](O)[C@H]6O[C@@H]6O[C@@H](C)[C@H](O)[C@@H](O)[C@H]6O)CC[C@]5(C)[C@H]4CC[C@]3(C)[C@H]1[C@@H]2C` [Solamargine], 1.06.
The result for `COc1ccc(-c2ccc3c(N4CCOCC4)nc(N4C[C@@H](C)O[C@@H](C)C4)nc3n2)cc1CO` reads 0.765; that for `CNC(=O)c1cccc(-c2ccc3c(N4CCOC[C@@H]4C)nc(N4CCOC[C@@H]4C)nc3n2)c1` [Vistusertib], 0.594; that for `COc1ccc(-c2ccc3c(N4CCOC[C@@H]4C)nc(N4CCOC[C@@H]4C)nc3n2)cc1CO`, 0.377.
As to `COc1ccc([C@@H]2OC[C@H]3[C@@H]2CO[C@@H]3c2ccc3c(c2)OCO3)cc1OC` [Fargesin], the cell viability was 1.11.
As for `O=C1c2c(O)ccc(O)c2C(=O)c2c(NCCNCCO)ccc(NCCNCCO)c21` [Mitoxantrone], the cell viability worked out at 0.386.
In the case of `O=C1c2cccc(O)c2C(=O)c2c(O)cccc21` [Antrapurol], the cell viability was found to be 0.878.
The figure for `NCCNc1ccc(NCCN)c2c1C(=O)c1ccncc1C2=O` [Pixantrone dimaleate] is 0.661; for `CC(C)=CCc1c(O)ccc(C(=O)/C=C/c2ccc(O)cc2)c1O` [Isobacachalcone] it is 1.01; for `Cc1ccc([N+](=O)[O-])cc1S(=O)(=O)N(C)/N=C/c1cnc2ccc(Br)cn12` [PIK-75  hydrochloride] it is 0.201.
The figure for `Cc1ccc([N+](=O)[O-])cc1S(=O)(=O)N(C)/N=C/c1cnc2ccc(Br)cn12` is 0.172; for `CC(C)n1cnc2c(NCc3ccccc3)nc(NCCCO)nc21` [Bohemine] it is 0.951; for `C=CCSC[C@H](N)C(=O)O` [S-allyl-L-cysteine] it is 1.06.
The result for `CC(C)=CC[C@H](O)C1=CC(=O)c2c(O)ccc(O)c2C1=O` [Alkannin] reads 0.957; that for `CC1=C(C(=O)Nc2ccc3[nH]ncc3c2)C(c2ccc(F)c(C(=O)NCc3ccccn3)c2)NC(=O)N1` (stereo unspecified), 1; that for `CC(C)(C#N)c1ccc(N2C(=O)OCc3cnc4ccc(-c5cnc6ccccc6c5)cc4c32)cc1`, 0.925.
Molecule `Cn1c(=O)n(-c2ccc(C(C)(C)C#N)cc2)c2c3cc(-c4cnc5ccccc5c4)ccc3ncc21` [Dactolisib] registered a cell viability of 0.435.
`CO[C@@H](C)Cn1c(=O)n(C)c2cnc3ccc(-c4cncc(C(C)(C)O)c4)cc3c21` came in with a cell viability of 0.513.
For the molecule `O[C@@H]1[C@@H](O)[C@@H](OC/C=C/c2ccccc2)O[C@H](CO[C@@H]2OC[C@H](O)[C@H](O)[C@H]2O)[C@H]1O` [Rosavin], the cell viability came out at 0.944.
The result for `C[C@@H]1CC(=O)Nc2cccc(-c3ccc4c(c3)c(-c3cnn(C)c3)nn4C)c2N1` reads 1.01; that for `O=C(Nc1nc(-c2ccc(O)c(O)c2)c(-c2ccccc2)s1)c1ccc(O)c(O)c1`, 1.03; that for `CCCS(=O)(=O)Nc1ccc(F)c(C(=O)c2c[nH]c3ncc(-c4ccc(Cl)cc4)cc23)c1F` [Vemurafenib], 1.12.
The molecule `COc1ncc(-c2ccc3nccc(-c4ccnnc4)c3c2)cc1NS(=O)(=O)c1ccc(F)cc1F` [Omipalisib] gave a cell viability of 0.261.
Consider `CS(=O)(=O)Nc1cc(-c2ccc3ncnc(Nc4ccc(F)c(Cl)c4)c3c2)cnc1Cl`, for which the cell viability turned out to be 0.997.
The result for `Nc1ccccc1C(=O)C[C@H](N)C(=O)O` [L-Kynurenine] reads 0.987.
As to `N#CCC(C1CCCC1)n1cc(-c2ncnc3[nH]ccc23)cn1` (stereo unspecified), the cell viability worked out at 1.16.
As to `CN1CCN(c2cc(-c3ccccc3)nc(N)n2)CC1`, the cell viability amounted to 1.09.
The result for `COC(=O)c1ccc([C@H]2c3[nH]c4ccccc4c3C[C@H](C(=O)OC)N2C(=O)CCl)cc1` reads 0.0417; that for `CN1CC(=O)N2[C@H](c3ccc4c(c3)OCO4)c3[nH]c4ccccc4c3C[C@@H]2C1=O` [Tadalafil], 0.916; that for `COC(=O)[C@@H]1[C@H]2C[C@H]3c4[nH]c5ccccc5c4CCN3C[C@@H]2CC[C@@H]1O` [Yohimbine hydrochloride], 1.22.
The figure for `CCCNC(=O)c1cn2ncnc(Nc3cc(C(=O)NC4CC4)ccc3C)c2c1C` is 1.03; for `COc1ccc(-c2ccccc2)cc1NS(=O)(=O)c1cc(Cl)cc(Cl)c1O` it is 0.883.
